We go through 1 compound from PubChem BioAssay AID2284085 (EPA ToxCast).

Molecules are shown by their SMILES. Active and inactive are the calls of the source. How the source made its calls: active means hit-call score of the fitted dose curve at least 0.9, where 1 is the maximum; inactive means score below 0.9.

human Fms (CSFR) (CSF1R) Receptor Tyrosine Kinase, CSF1R (gene 1436), sequence (P07333 whole entry, looked up): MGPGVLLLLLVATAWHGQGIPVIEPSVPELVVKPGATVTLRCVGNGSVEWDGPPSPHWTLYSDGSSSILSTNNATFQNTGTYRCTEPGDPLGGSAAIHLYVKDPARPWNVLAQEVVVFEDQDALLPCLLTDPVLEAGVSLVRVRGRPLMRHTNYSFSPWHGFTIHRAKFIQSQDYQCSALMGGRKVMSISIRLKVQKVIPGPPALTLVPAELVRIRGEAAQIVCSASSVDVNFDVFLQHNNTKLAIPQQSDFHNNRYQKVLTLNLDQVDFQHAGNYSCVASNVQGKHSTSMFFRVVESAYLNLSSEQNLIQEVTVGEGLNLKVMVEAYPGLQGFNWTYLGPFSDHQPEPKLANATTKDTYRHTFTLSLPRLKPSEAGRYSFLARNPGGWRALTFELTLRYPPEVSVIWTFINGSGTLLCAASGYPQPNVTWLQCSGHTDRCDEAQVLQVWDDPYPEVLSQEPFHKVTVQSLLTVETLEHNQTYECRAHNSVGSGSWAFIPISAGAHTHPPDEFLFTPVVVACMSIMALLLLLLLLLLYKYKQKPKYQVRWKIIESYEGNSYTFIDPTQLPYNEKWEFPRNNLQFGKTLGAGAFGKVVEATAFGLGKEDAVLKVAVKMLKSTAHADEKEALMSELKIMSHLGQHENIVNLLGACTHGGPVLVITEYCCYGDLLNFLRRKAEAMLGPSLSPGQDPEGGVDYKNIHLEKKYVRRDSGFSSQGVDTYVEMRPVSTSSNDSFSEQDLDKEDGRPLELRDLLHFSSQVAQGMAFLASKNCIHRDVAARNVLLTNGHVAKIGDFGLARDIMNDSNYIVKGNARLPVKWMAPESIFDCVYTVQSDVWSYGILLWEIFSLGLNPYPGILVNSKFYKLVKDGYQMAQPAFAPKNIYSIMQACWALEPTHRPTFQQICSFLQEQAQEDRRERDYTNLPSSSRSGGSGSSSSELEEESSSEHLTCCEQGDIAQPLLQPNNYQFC

This assay concerns the target human Fms (CSFR) (CSF1R) Receptor Tyrosine Kinase, CSF1R (gene 1436) (UniProt P07333). Briefly: ERF_FR_ENZ_hCSF1R: Eurofins (ERF) Enzymatic Radiometric [Km ATP] KinaseProfiler LeadHunter Assay for human Fms (CSFR) (CSF1R) Receptor Tyrosine Kinase. As to the method: ERF_FR_ENZ_hCSF1R is a biochemical, single-readout assay that uses extracted gene-proteins in a cell-free assay. Measurements were taken 0.25 hour after chemical dosing in a 96-well plate. See Fms (CSFR) Human RTK Kinase Enzymatic LANCE Assay [Km ATP], Cerep.ERF_FR_ENZ_hCSF1R is an assay component calculated from the ERF_FR_ENZ_hCSF1R assay. It is designed to measure enzyme activity using a type of enzyme reporter as detected by fluorescence intensity with LANCE technology.Data from the assay component ERF_FR_ENZ_hCSF1R was analyzed at the assay endpoint, ERF_FR_ENZ_hCSF1R, in the positive analysis fitting direction relative to DMSO as the negative control and baseline of activity. Using a type of enzyme reporter, loss-of-signal activity can be used to understand changes in enzymatic activity as they relate to gene CSF1R. To generalize the intended target to other relatable targets, this assay endpoint is annotated to the kinase intended target family, where the subfamily is receptor tyrosine kinase.
Fms (h) is incubated with 8 mM MOPS pH 7.0, 0.2 mM EDTA, 250 uM […], 10 mM MgAcetate and [g- 33P]-ATP (specific activity and concentration as required). The reaction is initiated by the addition of the Mg/ATP mix. After incubation for 40 minutes at room temperature, the reaction is stopped by the addition of phosphoric acid to a concentration of 0.5%. […]
Take `O=C(/C=C/c1ccc(O)cc1)CC(=O)/C=C/c1ccc(O)cc1`: the outcome was inactive.
